Test results: PubChem BioAssay AID1159580 (chemical genetic matrix, 2015)
Several values for one entry are separate records, joined by “and”; a condition that tells them apart may be missing. Equal values may be shown once. Screen size: about 5,500 compounds; about 2,000 (36%) were called active. Another 18% or so got no clear call; they are omitted. Some of the results follow. Values without a mark were called inactive. Cut-off read from the data, not from the text of the source: active = normalized growth mostly below about 0.91 (no sharp cut-off); inconclusive = no clear call, values can overlap the other calls; inactive = mostly above about 0.92.

Experiment: chemical genetic growth profiling, strain panel (AID 1159580);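 note: tested at 20 µM; growth read once vehicle control cultures reached saturation at 30 °C; 1 = growth at the plate median or of vehicle wells; lower values mean less growth of the strain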
Conditions: S. cerevisiae deletion strains, growth OD

For `CC(=O)N(O)CCCCCNC(=O)CCC(=O)N(O)CCCCCNC(=O)CCC(=O)N(O)CCCCCN`, the normalized growth (locus YAL013W, strain DEP1, stronger effect = lower value) was 0.997, the normalized growth (locus YAL021C, strain ccr4, stronger effect = lower value) was 0.959 and the normalized growth (locus YAL026C, strain drs2, stronger effect = lower value) was 1. The normalized growth (locus YAL030W, strain snc1, stronger effect = lower value) was 1, the normalized growth (locus YBL061C, strain skt5, stronger effect = lower value) was 1 and the normalized growth (locus YBR009C, strain hhf1, stronger effect = lower value) was 1. The normalized growth (locus YBR021W, strain FUR4, stronger effect = lower value) was 0.845 (active), the normalized growth (locus YBR023C, strain chs3, stronger effect = lower value) was 1.02 and the normalized growth (locus YBR171W, strain sec66, stronger effect = lower value) was 1.01. The normalized growth (locus YBR229C, strain ROT2, stronger effect = lower value) was 1.01, the normalized growth (locus YBR231C, strain swc5, stronger effect = lower value) was 0.967 and the normalized growth (locus YBR279W, strain paf1, stronger effect = lower value) was 0.99. The normalized growth (locus YCL011C, strain gbp2, stronger effect = lower value) was 1.04, the normalized growth (locus YCL016C, strain dcc1, stronger effect = lower value) was 1.03 and the normalized growth (locus YCL029C, strain bik1, stronger effect = lower value) was 1.04. The normalized growth (locus YCL069W, strain vba3, stronger effect = lower value) was 0.994, the normalized growth (locus YCR088W, strain abp1, stronger effect = lower value) was 1.02 and the normalized growth (locus YDL005C, strain med2, stronger effect = lower value) was 1.01. It also gave a normalized growth (locus YDL035C, strain GPR1, stronger effect = lower value) of 0.987, a normalized growth (locus YDL040C, strain nat1, stronger effect = lower value) of 1 and a normalized growth (locus YDL074C, strain BRE1, stronger effect = lower value) of 0.907. It also gave a normalized growth (locus YDL101C, strain DUN1, stronger effect = lower value) of 1.01, a normalized growth (locus YDL185W, strain tfp1, stronger effect = lower value) of 0.967 and a normalized growth (locus YDL192W, strain arf1, stronger effect = lower value) of 1.01. The normalized growth (locus YDR001C, strain nth1, stronger effect = lower value) was 1.03, the normalized growth (locus YDR069C, strain doa4, stronger effect = lower value) was 0.978 and the normalized growth (locus YDR101C, strain arx1, stronger effect = lower value) was 1.04. It also gave a normalized growth (locus YDR137W, strain rgp1, stronger effect = lower value) of 1.12, a normalized growth (locus YDR150W, strain NUM1, stronger effect = lower value) of 1.01 and a normalized growth (locus YDR159W, strain sac3, stronger effect = lower value) of 1.05. For the same molecule, the normalized growth (locus YDR162C, strain NBP2, stronger effect = lower value) was 0.997, the normalized growth (locus YDR195W, strain ref2) was 1.03 and the normalized growth (locus YDR297W, strain sur2, stronger effect = lower value) was 0.997. The normalized growth (locus YDR318W, strain mcm21, stronger effect = lower value) was 1.02, the normalized growth (locus YDR334W, strain swr1, stronger effect = lower value) was 0.998 and the normalized growth (locus YDR335W, strain msn5, stronger effect = lower value) was 0.987. The normalized growth (locus YDR388W, stronger effect = lower value) was 1.02, the normalized growth (locus YDR392W, strain spt3, stronger effect = lower value) was 1.2 and the normalized growth (locus YDR502C, strain sam2, stronger effect = lower value) was 1.04. It also gave a normalized growth (locus YEL003W, strain gim4, stronger effect = lower value) of 0.961, a normalized growth (locus YEL037C, strain rad23, stronger effect = lower value) of 0.997 and a normalized growth (locus YEL061C, strain CIN8 (second series), stronger effect = lower value) of 1.01. It also gave a normalized growth (locus YEL061C, strain CIN8, stronger effect = lower value) of 1.01, a normalized growth (locus YER015W, strain faa2, stronger effect = lower value) of 0.944 and a normalized growth (locus YER016W, strain bim1, stronger effect = lower value) of 1.01. For the same molecule, the normalized growth (locus YER110C, stronger effect = lower value) was 1.01, the normalized growth (locus YER111C, strain swi4, stronger effect = lower value) was 0.973 and the normalized growth (locus YER155C, strain BEM2 (second series), stronger effect = lower value) was 1.06. It also gave a normalized growth (locus YER155C, strain BEM2, stronger effect = lower value) of 1.04, a normalized growth (locus YER167W, strain BCK2, stronger effect = lower value) of 1.05 and a normalized growth (locus YFR010W, strain ubp6, stronger effect = lower value) of 0.986. For the same molecule, the normalized growth (locus YGL078C, strain dbp3, stronger effect = lower value) was 1.07, the normalized growth (locus YGL086W, strain mad1, stronger effect = lower value) was 1.01 and the normalized growth (locus YGL167C, strain pmr1, stronger effect = lower value) was 0.978. It also gave a normalized growth (locus YGL173C, strain kem1, stronger effect = lower value) of 0.99, a normalized growth (locus YGL227W, strain vid30, stronger effect = lower value) of 1.02 and a normalized growth (locus YGL240W, strain doc1, stronger effect = lower value) of 1.01. It also gave a normalized growth (locus YGL248W, strain PDE1, stronger effect = lower value) of 0.987, a normalized growth (locus YGL253W, strain hxk2, stronger effect = lower value) of 0.989 and a normalized growth (locus YGR078C, strain PAC10, stronger effect = lower value) of 0.983. The normalized growth (locus YGR135W, strain pre9, stronger effect = lower value) was 0.994, the normalized growth (locus YGR252W, strain gcn5, stronger effect = lower value) was 0.771 and the normalized growth (locus YHR013C, strain ard1, stronger effect = lower value) was 0.984. For the same molecule, the normalized growth (locus YHR027C, strain rpn1, stronger effect = lower value) was 0.94, the normalized growth (locus YHR030C, strain SLT2, stronger effect = lower value) was 1.02 and 1.05 and the normalized growth (locus YHR079C, strain IRE1 (second series), stronger effect = lower value) was 1.02. For the same molecule, the normalized growth (locus YHR079C, strain IRE1, stronger effect = lower value) was 1.05, the normalized growth (locus YHR094C, strain hxt1, stronger effect = lower value) was 1.02 and the normalized growth (locus YHR129C, strain ARP1, stronger effect = lower value) was 1.01. It also gave a normalized growth (locus YHR142W, strain chs7, stronger effect = lower value) of 0.981, a normalized growth (locus YHR200W, strain rpn10, stronger effect = lower value) of 1.03 and a normalized growth (locus YIL066C, strain RNR3, stronger effect = lower value) of 1.01. The normalized growth (locus YIL073C, strain SPO22, stronger effect = lower value) was 0.95, the normalized growth (locus YIL125W, strain kgd1, stronger effect = lower value) was 1.04 and the normalized growth (locus YIR030C, strain dcg1, stronger effect = lower value) was 1.03. The normalized growth (locus YJL092W, strain hpr5, stronger effect = lower value) was 1.03, the normalized growth (locus YJL095W, strain BCK1 (second series), stronger effect = lower value) was 1.01 and the normalized growth (locus YJL095W, strain BCK1, stronger effect = lower value) was 0.959 and 1.05. The normalized growth (locus YJL115W, strain asf1, stronger effect = lower value) was 1.01, the normalized growth (locus YJL129C, strain trk1, stronger effect = lower value) was 1.01 and the normalized growth (locus YJL134W, strain LCB3, stronger effect = lower value) was 1.01. The normalized growth (locus YJL154C, strain vps35, stronger effect = lower value) was 1.01, the normalized growth (locus YJL164C, strain tpk1, stronger effect = lower value) was 1.03 and the normalized growth (locus YJL166W, strain qcr8, stronger effect = lower value) was 1.02. The normalized growth (locus YJL168C, strain set2, stronger effect = lower value) was 1.01, the normalized growth (locus YJL187C, strain SWE1 (second series), stronger effect = lower value) was 0.975 and the normalized growth (locus YJL187C, strain SWE1, stronger effect = lower value) was 0.987. It also gave a normalized growth (locus YJR043C, strain POL32, stronger effect = lower value) of 1.02.
